Assay results taken from the supplement of paper PMC10849652.
Of roughly 8,800 targets only a part is listed; those with a hit were picked by preference. About 0.5% of all pairs of compound and target were hits. Unmarked numbers belong to inactive results.

Assays:
Experiment in all cases: log2 fold change, soluble protein after heating vs DMSO (PISA); higher = thermal stabilisation; K562 lysate, 10 uM; active = over 0.2 and 3.5 SD of the protein, either way, in both replicates (recomputed)
vemurafenib = compound: CCCS(=O)(=O)Nc1ccc(F)c(C(=O)c2c[nH]c3ncc(-c4ccc(Cl)cc4)cc23)c1F [vemurafenib]
Method in brief: (§1)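 To prepare the extract, K562 pellets were dounce-homogenised in PBS pH 7.4 with 1 mM MgCl2, giving crude material at 1 mg/mL protein. This was treated with 10 μM compound for 30 min, then heated in aliquots for 3 min over 48°C-58°C before pooling and addition of NP-40 to 0.5% at 4°C. Centrifugation at 21,000xg for 90 min left soluble protein in the supernatant, which TMTpro 16plex LC-MS/MS quantified with equalised channel sums. Results are log-two fold changes in thermal stability compared with solvent controls, from duplicates.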

[1] = compound: CCCS(=O)(=O)Nc1ccc(F)c(C(=O)c2c[nH]c3ncc(Cl)cc23)c1F
Method in brief: as §1

barasertib = compound: CCN(CCCOc1ccc2c(Nc3cc(CC(=O)Nc4cccc(F)c4)[nH]n3)ncnc2c1)CCOP(=O)(O)O [barasertib]
Method in brief: as §1

[2] = compound: CC[C@@H]1C(=O)N(C)c2cnc(Nc3ccc(C(=O)NC4CCN(C)CC4)cc3OC)nc2N1C1CCCC1
Method in brief: as §1

volasertib = compound: CC[C@@H]1C(=O)N(C)c2cnc(Nc3ccc(C(=O)N[C@H]4CC[C@H](N5CCN(CC6CC6)CC5)CC4)cc3OC)nc2N1C(C)C [volasertib]
Method in brief: as §1

[3] = compound: CCn1c(C(=O)N(C2CC2)C2CC2)cc2c3c(ncn3C)c(Nc3cc(C)n(C)n3)nc21
Method in brief: as §1

[4] = compound: CCn1cc(-c2ccnc3[nH]c(-c4cccc(CN(C)C)c4)cc23)c(-c2ccc(NC(=O)N(C)C)cc2)n1
Method in brief: as §1

[5] = compound: CN1CCC(CNc2ccc3ncc(-c4cccc(OC(F)(F)F)c4)n3n2)CC1
Method in brief: as §1

saracatinib = compound: CN1CCN(CCOc2cc(OC3CCOCC3)c3c(Nc4c(Cl)ccc5c4OCO5)ncnc3c2)CC1 [saracatinib]
Method in brief: as §1

sotrastaurin = compound: CN1CCN(c2nc(C3=C(c4c[nH]c5ccccc45)C(=O)NC3=O)c3ccccc3n2)CC1 [sotrastaurin]
Method in brief: as §1

alvocidib = compound: CN1CC[C@H](c2c(O)cc(O)c3c(=O)cc(-c4ccccc4Cl)oc23)[C@H](O)C1 [alvocidib]
Method in brief: as §1

Tubastatin A = compound: CN1CCc2c(c3ccccc3n2Cc2ccc(C(=O)NO)cc2)C1 [Tubastatin A]
Method in brief: as §1

[6] = compound: CNC(=O)C1=CC=CC=C1NC2=NC(=NC=C2Cl)NC3=C(C=C(C=C3)N4CCOCC4)OC
Method in brief: as §1

defactinib = compound: CNC(=O)c1ccc(Nc2ncc(C(F)(F)F)c(NCc3nccnc3N(C)S(C)(=O)=O)n2)cc1 [defactinib]
Method in brief: as §1

[7] = compound: CNc1nc(-c2ccc3c(N)n[nH]c3c2)cc(N2C[C@@H](C(=O)NC3CCCCC3)CC[C@H]2C)n1
Method in brief: as §1

encorafenib = compound: COC(=O)N[C@@H](C)CNc1nccc(-c2cn(C(C)C)nc2-c2cc(Cl)cc(NS(C)(=O)=O)c2F)n1 [encorafenib]
Method in brief: as §1

[8] = compound: COC(=O)[C@H](CCSC)NC(=O)C1=C(C=C(C=C1)NC[C@H](CS)N)C2=CC=CC=C2
Method in brief: as §1

[9] = compound: COc1cc2nc(-c3cc(F)ccc3O)nc(N[C@@H]3CNC[C@H]3C(C)(C)O)c2cc1OC
Method in brief: as §1

alisertib = compound: COc1cc(Nc2ncc3c(n2)-c2ccc(Cl)cc2C(c2c(F)cccc2OC)=NC3)ccc1C(=O)O [alisertib]
Method in brief: as §1

gefitinib = compound: COc1cc2ncnc(Nc3ccc(F)c(Cl)c3)c2cc1OCCCN1CCOCC1 [gefitinib]
Method in brief: as §1

UniProt O60337, sequence (O60337 whole entry, looked up): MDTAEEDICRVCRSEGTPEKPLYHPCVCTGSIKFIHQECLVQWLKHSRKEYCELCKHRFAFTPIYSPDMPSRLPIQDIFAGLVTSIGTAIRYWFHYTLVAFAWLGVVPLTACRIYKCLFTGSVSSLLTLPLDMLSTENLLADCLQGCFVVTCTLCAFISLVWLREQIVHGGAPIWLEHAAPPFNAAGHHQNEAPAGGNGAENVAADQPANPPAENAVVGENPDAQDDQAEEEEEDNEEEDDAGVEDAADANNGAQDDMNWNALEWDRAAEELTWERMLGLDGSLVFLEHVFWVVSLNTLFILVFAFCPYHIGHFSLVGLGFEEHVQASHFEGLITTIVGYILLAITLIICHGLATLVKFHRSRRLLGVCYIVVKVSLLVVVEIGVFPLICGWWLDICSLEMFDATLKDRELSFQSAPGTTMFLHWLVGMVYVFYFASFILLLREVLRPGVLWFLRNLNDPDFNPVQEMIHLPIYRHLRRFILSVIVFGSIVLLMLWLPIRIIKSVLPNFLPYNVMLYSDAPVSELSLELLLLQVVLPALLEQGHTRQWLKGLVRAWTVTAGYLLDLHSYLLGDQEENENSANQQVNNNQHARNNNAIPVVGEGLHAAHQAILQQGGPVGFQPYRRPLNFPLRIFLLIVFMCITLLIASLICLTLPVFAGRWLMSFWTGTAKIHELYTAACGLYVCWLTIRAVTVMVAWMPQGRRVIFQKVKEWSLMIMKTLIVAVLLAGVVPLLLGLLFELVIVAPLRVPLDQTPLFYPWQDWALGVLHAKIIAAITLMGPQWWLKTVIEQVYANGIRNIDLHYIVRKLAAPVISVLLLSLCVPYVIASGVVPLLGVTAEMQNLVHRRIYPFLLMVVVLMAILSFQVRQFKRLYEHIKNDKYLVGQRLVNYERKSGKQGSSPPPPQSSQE
UniProt Q9NX58, sequence (Q9NX58 whole entry, looked up): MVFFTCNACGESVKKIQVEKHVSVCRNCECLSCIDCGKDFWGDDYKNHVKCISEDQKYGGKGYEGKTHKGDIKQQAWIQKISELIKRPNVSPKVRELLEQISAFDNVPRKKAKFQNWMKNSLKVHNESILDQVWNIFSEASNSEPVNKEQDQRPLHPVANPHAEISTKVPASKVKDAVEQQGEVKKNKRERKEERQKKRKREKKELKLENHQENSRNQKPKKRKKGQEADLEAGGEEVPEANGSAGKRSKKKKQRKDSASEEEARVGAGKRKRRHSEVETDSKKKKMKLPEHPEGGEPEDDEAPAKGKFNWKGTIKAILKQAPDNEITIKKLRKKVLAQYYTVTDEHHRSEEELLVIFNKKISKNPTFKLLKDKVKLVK
UniProt Q8NG31, sequence (Q8NG31 whole entry, looked up): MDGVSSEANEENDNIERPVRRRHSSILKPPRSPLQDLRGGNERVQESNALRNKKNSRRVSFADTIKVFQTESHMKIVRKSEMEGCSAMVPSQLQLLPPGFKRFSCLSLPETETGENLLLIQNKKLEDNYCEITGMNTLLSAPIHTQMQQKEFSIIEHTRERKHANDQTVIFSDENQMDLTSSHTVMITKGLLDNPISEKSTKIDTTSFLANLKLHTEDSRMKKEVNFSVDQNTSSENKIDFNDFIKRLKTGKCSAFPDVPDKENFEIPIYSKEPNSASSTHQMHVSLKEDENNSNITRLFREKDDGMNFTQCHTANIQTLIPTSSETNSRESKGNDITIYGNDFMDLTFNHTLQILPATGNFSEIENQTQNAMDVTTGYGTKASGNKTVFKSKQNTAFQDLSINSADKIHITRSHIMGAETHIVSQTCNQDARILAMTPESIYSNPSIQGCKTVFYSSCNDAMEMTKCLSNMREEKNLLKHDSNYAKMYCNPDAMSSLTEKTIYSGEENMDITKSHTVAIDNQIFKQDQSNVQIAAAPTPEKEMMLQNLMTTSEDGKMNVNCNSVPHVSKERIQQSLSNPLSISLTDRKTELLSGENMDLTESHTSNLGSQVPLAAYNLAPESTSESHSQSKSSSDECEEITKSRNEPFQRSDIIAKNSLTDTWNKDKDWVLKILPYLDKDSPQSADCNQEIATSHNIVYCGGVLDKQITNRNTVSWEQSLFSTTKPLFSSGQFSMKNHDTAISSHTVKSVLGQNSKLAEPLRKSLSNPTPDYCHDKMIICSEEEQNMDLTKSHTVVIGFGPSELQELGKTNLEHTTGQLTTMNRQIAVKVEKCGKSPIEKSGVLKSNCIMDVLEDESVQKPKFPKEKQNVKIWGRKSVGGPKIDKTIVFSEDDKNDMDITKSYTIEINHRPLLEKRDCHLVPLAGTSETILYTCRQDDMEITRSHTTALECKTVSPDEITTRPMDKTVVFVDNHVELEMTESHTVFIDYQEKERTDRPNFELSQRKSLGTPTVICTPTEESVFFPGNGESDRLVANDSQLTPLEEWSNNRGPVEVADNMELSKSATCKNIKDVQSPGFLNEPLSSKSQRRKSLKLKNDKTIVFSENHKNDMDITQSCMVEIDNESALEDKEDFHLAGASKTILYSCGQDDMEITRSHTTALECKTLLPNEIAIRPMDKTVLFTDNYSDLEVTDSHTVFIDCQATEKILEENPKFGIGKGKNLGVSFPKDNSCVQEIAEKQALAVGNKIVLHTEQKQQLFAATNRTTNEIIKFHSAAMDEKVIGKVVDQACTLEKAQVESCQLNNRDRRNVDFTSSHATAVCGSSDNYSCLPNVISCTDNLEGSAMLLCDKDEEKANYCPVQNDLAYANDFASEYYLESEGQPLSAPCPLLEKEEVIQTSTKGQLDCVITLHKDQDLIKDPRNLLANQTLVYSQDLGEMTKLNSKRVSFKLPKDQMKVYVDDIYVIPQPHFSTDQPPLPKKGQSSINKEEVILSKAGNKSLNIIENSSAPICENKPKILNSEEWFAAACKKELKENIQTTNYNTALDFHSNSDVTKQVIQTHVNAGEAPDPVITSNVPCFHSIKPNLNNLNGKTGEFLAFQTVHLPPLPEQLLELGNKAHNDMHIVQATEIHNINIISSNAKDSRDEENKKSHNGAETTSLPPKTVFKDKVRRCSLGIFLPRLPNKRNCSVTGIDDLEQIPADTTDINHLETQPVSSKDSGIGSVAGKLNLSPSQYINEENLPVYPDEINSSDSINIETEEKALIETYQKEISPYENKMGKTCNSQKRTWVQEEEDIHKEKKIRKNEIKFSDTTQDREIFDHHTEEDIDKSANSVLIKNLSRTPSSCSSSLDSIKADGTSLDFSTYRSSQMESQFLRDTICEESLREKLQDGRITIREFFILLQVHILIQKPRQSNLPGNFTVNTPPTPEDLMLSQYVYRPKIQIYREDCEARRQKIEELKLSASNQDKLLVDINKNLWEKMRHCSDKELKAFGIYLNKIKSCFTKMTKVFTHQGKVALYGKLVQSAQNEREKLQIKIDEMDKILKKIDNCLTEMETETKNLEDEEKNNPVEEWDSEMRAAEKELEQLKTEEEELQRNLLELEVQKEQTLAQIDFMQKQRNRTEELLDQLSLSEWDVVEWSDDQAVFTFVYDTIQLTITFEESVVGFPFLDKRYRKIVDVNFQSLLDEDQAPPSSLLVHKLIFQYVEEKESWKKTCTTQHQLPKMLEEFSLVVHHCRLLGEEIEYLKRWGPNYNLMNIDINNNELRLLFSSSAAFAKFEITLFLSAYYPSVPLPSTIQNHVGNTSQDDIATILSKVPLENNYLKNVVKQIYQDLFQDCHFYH
UniProt P07948, sequence (P07948 whole entry, looked up): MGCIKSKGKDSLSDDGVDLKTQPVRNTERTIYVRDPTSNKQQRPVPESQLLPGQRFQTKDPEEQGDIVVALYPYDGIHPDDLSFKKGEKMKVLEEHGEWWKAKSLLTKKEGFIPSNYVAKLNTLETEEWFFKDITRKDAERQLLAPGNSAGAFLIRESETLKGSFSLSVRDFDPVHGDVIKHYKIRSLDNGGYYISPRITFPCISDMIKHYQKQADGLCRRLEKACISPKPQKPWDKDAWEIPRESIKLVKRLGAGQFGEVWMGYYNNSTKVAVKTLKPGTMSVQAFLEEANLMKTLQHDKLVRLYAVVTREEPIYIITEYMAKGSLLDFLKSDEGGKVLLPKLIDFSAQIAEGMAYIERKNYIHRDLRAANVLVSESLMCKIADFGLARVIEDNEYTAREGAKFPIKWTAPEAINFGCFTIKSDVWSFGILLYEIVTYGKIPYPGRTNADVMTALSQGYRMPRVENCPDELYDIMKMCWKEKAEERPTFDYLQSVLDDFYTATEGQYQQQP
UniProt Q8IVT5, sequence (Q8IVT5 whole entry, looked up): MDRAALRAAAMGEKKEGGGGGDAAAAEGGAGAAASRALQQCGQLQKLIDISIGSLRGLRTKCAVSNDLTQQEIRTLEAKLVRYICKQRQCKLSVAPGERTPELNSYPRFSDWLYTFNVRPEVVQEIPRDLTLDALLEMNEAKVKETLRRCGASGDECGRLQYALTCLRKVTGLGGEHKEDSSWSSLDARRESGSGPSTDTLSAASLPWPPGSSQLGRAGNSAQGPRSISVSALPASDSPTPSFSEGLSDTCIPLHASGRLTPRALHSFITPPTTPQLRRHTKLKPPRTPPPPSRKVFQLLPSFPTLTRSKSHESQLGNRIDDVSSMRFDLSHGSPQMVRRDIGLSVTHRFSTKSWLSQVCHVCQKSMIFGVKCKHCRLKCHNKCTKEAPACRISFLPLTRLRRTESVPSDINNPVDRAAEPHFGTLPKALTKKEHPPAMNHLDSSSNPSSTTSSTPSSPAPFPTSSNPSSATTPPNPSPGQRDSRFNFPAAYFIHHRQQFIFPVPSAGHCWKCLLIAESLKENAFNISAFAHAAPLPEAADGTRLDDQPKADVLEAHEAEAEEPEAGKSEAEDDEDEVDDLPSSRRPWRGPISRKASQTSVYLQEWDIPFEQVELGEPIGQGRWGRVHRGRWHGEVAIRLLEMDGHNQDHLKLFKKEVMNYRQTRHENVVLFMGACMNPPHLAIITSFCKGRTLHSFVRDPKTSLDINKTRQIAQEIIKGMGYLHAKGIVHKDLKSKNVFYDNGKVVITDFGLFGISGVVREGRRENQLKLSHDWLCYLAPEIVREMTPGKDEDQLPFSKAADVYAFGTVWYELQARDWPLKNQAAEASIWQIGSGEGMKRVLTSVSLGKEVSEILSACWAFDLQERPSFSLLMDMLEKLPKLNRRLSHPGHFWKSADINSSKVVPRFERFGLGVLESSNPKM

Target	log2 fold change (vemurafenib)	log2 fold change [1]	log2 fold change (barasertib)	log2 fold change [2]	log2 fold change (volasertib)	log2 fold change [3]	log2 fold change [4]	log2 fold change [5]	log2 fold change (saracatinib)	log2 fold change (sotrastaurin)	log2 fold change (alvocidib)	log2 fold change (Tubastatin A)	log2 fold change [6]	log2 fold change (defactinib)	log2 fold change [7]	log2 fold change (encorafenib)	log2 fold change [8]	log2 fold change [9]	log2 fold change (alisertib)	log2 fold change (gefitinib)
MANEA (UniProt Q5SRI9)	0.035	-0.019	-0.071	-0.001	-0.084	0.005	-0.627 (active)	0.254	-0.059	-0.019	-0.078	-0.08	-0.016	0.062	-0.09	0.028	-0.07	0.041		
KSR1 (UniProt Q8IVT5)	0.021	0.049	-0.022	-0.009	0.016	0.009	0.187	-0.056	-0.003	-0.065	0.214	-0.086	-0.042	-0.045	-0.038	0.075	0.257	0.115	0.028	-0.016
MARCHF6 (UniProt O60337)	0.043	0.052	0.233	0.038	0.078		-0.023	0.013	-0.13	0.034	0.07		-0.039	0.046	0.084	0.08	-0.05	0.008	-0.321	0.019
KNL1 (UniProt Q8NG31)	-0.031	0.064	0.011	-0.015	-0.044	-0.012	0.015	0	0.006	0.025	-0.008	-0.073	0.024	-0.007	0.018	0.043	0.055	0.004	-0.032	0.008
LYAR (UniProt Q9NX58)	0.011	0.005	-0.024	0.005	0.003	-0.027	0.312 (active)	-0.128	0.028	-0.039	0.072	0.018	0.006	0.014	-0.002	-0.005	0.021	-0.001	0.005	-0.043
LYN (UniProt P07948)	0.285	0.05	0.258	-0.067	-0.134	0.004	-0.012	0.233	0.605	-0.045	0.026	-0.046	0.203	0.076	-0.092	-0.01	-0.072	0.26	0.171	-0.006
MINDY1 isoform 3 (UniProt Q8N5J2)	-0.049	-0.26	-0.201	0.059	-0.041	-0.106			0.076	0.074		0.093	-0.031	0.021	-0.054	0.03	-0.053	0.103	0.001	0.134
MRPL12 (UniProt P52815)	0.01	-0.026	0.181	0.036	0.103	-0.019	-0.412 (active)	-0.032	0.004	0.015	0.066	0.117	0.06	0.096	0.037	0.003	-0.079	-0.01	0.115	-0.153
